# Results taken from PubChem BioAssay.
# Measured potencies and affinities stand elsewhere. Results filed as inconclusive are left out. Activity calls are given as the source filed them.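 The calls were made as follows, unless noted: active = a dose-response fit showing signal loss, with half-maximal concentration no higher than twice the top tested dose; inconclusive = flat fit between 30% and 70% signal loss, or poor fit; inactive = the rest.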
# How the values were obtained:
# [1] = fungal growth arrest, C. neoformans – Alamar Blue, cherry-picks, dose response (AID 686998;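 active = falling signal with fitted half-maximal potency no higher than twice the top valid tested dose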)
# [2] = viability loss in HepG2 hepatoma cells – cell-based, cherry-picks, set 2, cytotoxicity control, dose response (AID 687002)
# [3] = viability loss in HeLa cells – cell-based, ATP luminescence, cherry-pick samples, cytotoxicity control, dose response (AID 687004;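 active = a fitted half-maximal concentration no higher than twice the top valid tested dose, with signal falling as cells die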)
# [4] = C. neoformans lysis by adenylate kinase leakage – AK release luminescence, cherry-picks, dose response (AID 687000;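 active = fitted dose curve reaches 40% lysis signal rise at or below the highest valid concentration tested for that sample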;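 also: luminescent detection of adenylate kinase leaking from lysed yeast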)
SMILES,outcome [1],outcome [2],outcome [3],outcome [4]
CCN(Cc1ccccc1)C(=O)COc1ccccc1,inactive,inactive,inactive,–
COCC(=O)N(C)C[C@H]1Oc2ncc(-c3ccccc3F)cc2C(=O)N([C@@H](C)CO)C[C@H]1C,inactive,inactive,inactive,–
C[C@H]1CN([C@@H](C)CO)C(=O)Cc2cc(NS(C)(=O)=O)ccc2O[C@@H]1CN(C)Cc1ccc(Cl)c(Cl)c1,inactive,inactive,inactive,–
O=C(NCCN1CCCCC1)[C@@H]1N[C@@H]2c3ccc(-c4ccncc4)c(=O)n3C[C@@H]2[C@H]1CO,inactive,inactive,inactive,–
CC(C)CC#Cc1cnc2c(c1)C(=O)N([C@H](C)CO)C[C@H](C)[C@@H](CN(C)Cc1cccc(F)c1)O2,inactive,inactive,inactive,–
C[C@H]1CN([C@@H](C)CO)C(=O)c2ccccc2-c2ccccc2CO[C@H]1CN(C)S(=O)(=O)c1cccc(C#N)c1,inactive,inactive,inactive,–
COc1ccc(NC(=S)NCc2ccc(Cl)cc2)c(OC)c1,inactive,inactive,inactive,–
CC(C)NC(=O)N[C@H]1CC[C@@H](CCNC(=O)C2CC2)O[C@H]1CO,inactive,inactive,inactive,–
Cc1cccc(C)c1NC(=O)CN(C)C(=O)C1CC1C (centres undefined),inactive,inactive,inactive,–
COCCNC(=O)C[C@@H]1C[C@H]2c3cc(NC(=O)C4CCOCC4)ccc3O[C@H]2[C@H](CO)O1,inactive,inactive,inactive,–
O=C(Nc1ccccc1N1CCOCC1)c1cccc([N+](=O)[O-])c1,inactive,inactive,inactive,–
C[C@H]1CN([C@@H](C)CO)C(=O)Cc2cc(N(C)C)ccc2O[C@@H]1CN(C)C(=O)Nc1ccc(C(F)(F)F)cc1,inactive,inactive,inactive,–
Cc1noc(C)c1S(=O)(=O)Nc1ccc2c(c1)C(=O)N([C@@H](C)CO)C[C@@H](C)[C@@H](CN(C)Cc1ccccc1)OCCCC[C@H](C)O2,inactive,inactive,inactive,–
CCCC(=O)Nc1ccc2c(c1)C(=O)N(C)C[C@H](OC)[C@@H](C)CN(C(=O)c1cccnc1)[C@@H](C)CO2,inactive,inactive,inactive,–
C[C@@H]1CN([C@@H](C)CO)C(=O)c2cc(NC(=O)C3CC3)ccc2O[C@H]1CN(C)CC1CCCCC1,inactive,inactive,inactive,–
C[C@@H]1CCCCO[C@@H](CN(C)C(=O)CCCN(C)C)[C@@H](C)CN([C@H](C)CO)C(=O)c2cc(NC(=O)Cc3ccccc3)ccc2O1,inactive,inactive,inactive,–
CCC(=O)N(C)C[C@@H]1Oc2cc(C#CC(C)(C)O)ccc2S(=O)(=O)N([C@H](C)CO)C[C@H]1C,inactive,inactive,inactive,–
Cc1noc(C)c1S(=O)(=O)Nc1ccc2c(c1)CC(=O)N([C@H](C)CO)C[C@H](C)[C@H](CN(C)S(=O)(=O)c1cccs1)O2,inactive,inactive,inactive,–
CCCC(=O)Nc1ccc2c(c1)C(=O)N(C)C[C@H](OC)[C@@H](C)CN(C(=O)c1cccnc1)[C@H](C)CO2,inactive,inactive,inactive,–
COC(=O)C1=C(C)N(Cc2ccccc2)C(=S)N[C@H]1c1ccc(Br)cc1,inactive,inactive,inactive,–

SMILES,outcome [1],outcome [2],outcome [3],outcome [4]
O=C(Cc1ccccc1)N[C@H]1C=C[C@@H](CC(=O)N2CCOCC2)O[C@@H]1CO,inactive,inactive,inactive,–
COc1ccc(NC(=O)N(C)C[C@@H]2OCCCC[C@@H](C)Oc3ccc(NC(=O)Nc4ccc5c(c4)OCO5)cc3C(=O)N([C@@H](C)CO)C[C@H]2C)cc1,inactive,inactive,inactive,–
CC(C)NC(=O)Nc1ccc2c(c1)C(=O)N([C@@H](C)CO)C[C@H](C)[C@@H](CN(C)S(=O)(=O)c1cccs1)OCCCC[C@H](C)O2,inactive,inactive,inactive,–
C[C@@H]1CCCCO[C@H](CN(C)S(=O)(=O)c2cccs2)[C@@H](C)CN([C@@H](C)CO)C(=O)c2cc(NC(=O)CCC(F)(F)F)ccc2O1,inactive,inactive,inactive,–
CC(C)NC(=O)Nc1ccc2c(c1)C(=O)N([C@@H](C)CO)C[C@@H](C)[C@H](CN(C)C(=O)c1ccncc1)OCCCC[C@H](C)O2,inactive,inactive,inactive,–
C[C@@H]1CCCCO[C@@H](CN(C)C(=O)Nc2cccc3ccccc23)[C@@H](C)CN([C@H](C)CO)C(=O)c2cc(NS(=O)(=O)c3ccccc3)ccc2O1,inactive,inactive,inactive,–
N#Cc1ccc(C23CC4(C2)[C@H](CN(Cc2ccc(C(F)(F)F)cc2)[C@@H]4c2ccccc2)C3c2ccc(C(F)(F)F)cc2)cc1 (some centres undefined),inactive,inactive,inactive,–
C[C@@H]1CN([C@H](C)CO)S(=O)(=O)c2ccc(C#C[C@@H](C)O)cc2O[C@@H]1CN(C)Cc1ccncc1,inactive,inactive,inactive,–
C[C@@H]1CN([C@@H](C)CO)C(=O)Cc2cc(NC(=O)c3ccncc3)ccc2O[C@H]1CN(C)Cc1ccncc1,inactive,inactive,inactive,–
C[C@H]1CN([C@@H](C)CO)C(=O)c2cc(-c3ccc(F)cc3)cnc2O[C@@H]1CN(C)CC1CCCCC1,inactive,inactive,inactive,–
CC(C)C#Cc1ccc([C@@H]2[C@H](CO)N3CCCCN(C(=O)c4ccc5c(c4)OCO5)C[C@@H]23)cc1,inactive,inactive,inactive,–
COCCN1C(=S)N[C@@H](c2ccccc2)C(C(=O)OC)=C1C,inactive,inactive,inactive,–
CNC[C@@H]1OCCCC[C@@H](C)Oc2ccc(NC(=O)Nc3ccc4c(c3)OCO4)cc2C(=O)N([C@H](C)CO)C[C@@H]1C,inactive,inactive,inactive,–
COc1cccc(NC(=O)N2C[C@H](O)COC[C@H]3O[C@@H](CC(=O)NCc4ccccc4F)CC[C@@H]32)c1,inactive,inactive,inactive,–
COCCNC(=O)C[C@H]1C[C@@H]2c3cc(NC(=O)C4CCC4)ccc3O[C@@H]2[C@H](CO)O1,inactive,inactive,inactive,–
C[C@H](CO)N1C[C@H](C)[C@@H](CN(C)C(=O)c2ccncc2)OCCCC[C@H](C)Oc2ccc(NC(=O)Cc3ccccc3)cc2C1=O,inactive,inactive,inactive,–
COc1ccc(CN(C)C[C@@H]2Oc3ccc(NC(=O)C4CC4)cc3C(=O)N([C@@H](C)CO)C[C@H]2C)cc1,–,inactive,inactive,inactive
COC(=O)C1=C(C)N(Cc2ccc(Cl)cc2)C(=S)NC1c1cccc(OC)c1 (centres undefined),–,inactive,inactive,inactive
O=C(NC(=S)Nc1cccc(F)c1)c1cccc([N+](=O)[O-])c1,inactive,inactive,inactive,–
CC(C)NC(=O)Nc1ccc2c(c1)CC(=O)N([C@H](C)CO)C[C@H](C)[C@@H](CN(C)C(=O)Nc1ccc3c(c1)OCO3)O2,–,inactive,–,inactive
